Screening results: PubChem, National Center for Advancing Translational Sciences (NCATS)
USP1-UAF1 inh: Inhibitors of USP1/UAF1: Primary Screen; Ubiquitin carboxyl-terminal hydrolase 1 (Homo sapiens), O94782; recombinant USP1/UAF1, Ub-Rhodamine cleavage fluorescence; Potency, µM (titrated, usually from 57.1 µM), without a hit: top-dose activity change, negative = inhibition, usual class: inhibitors; 0.23% of 390,000 active; AID 743255, 2014; active means well fitted inhibition curve with a large enough effect; inconclusive means small, poorly fitted or top-dose-only effect; inactive means no such curve, though single readings can be large or run the other way; further: potency means the concentration at half of the fitted maximal effect; on the % scale 0 is the no-effect control and ±100 the full control effect; nearly all actives have a fitted effect of over 60% in size
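High-throughput fluorogenic screen: 1nM USP1/UAF1 complex, Ub-Rho substrate 150nM final, 50mM HEPES pH 7.8 with 0.5mM EDTA, 0.1 mg/ml BSA, 1mM TCEP and 0.01% Tween-20.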
TRHR agonist: qHTS for Small Molecule Agonists and Allosteric Enhancers of Human TRH Receptor: Primary Screen for Agonists | Thyrotropin-releasing hormone receptor (Homo sapiens), P34981 | TRHR cells, calcium flux fluo-8, FDSS agonist mode | activation, % at 2 µM | 0.18% of 360,000 active; further: 0% is about no effect
Target sequence (P34981 whole entry, looked up): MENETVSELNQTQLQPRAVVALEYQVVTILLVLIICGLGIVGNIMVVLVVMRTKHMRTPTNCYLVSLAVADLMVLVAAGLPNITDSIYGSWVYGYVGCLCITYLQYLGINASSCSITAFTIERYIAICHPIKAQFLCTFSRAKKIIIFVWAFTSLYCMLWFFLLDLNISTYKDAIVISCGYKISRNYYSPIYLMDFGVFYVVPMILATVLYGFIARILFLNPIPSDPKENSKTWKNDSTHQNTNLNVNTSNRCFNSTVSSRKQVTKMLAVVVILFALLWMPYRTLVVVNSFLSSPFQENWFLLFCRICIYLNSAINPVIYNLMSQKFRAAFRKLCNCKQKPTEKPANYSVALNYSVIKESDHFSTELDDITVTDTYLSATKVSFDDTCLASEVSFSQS
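In this calcium-flux screen, cells bearing human TRHR are dye-loaded with fluo-8, baselined for 10 cycles, then exposed to library compounds; positive kinetic calcium responses during the agonist phase mark hits, with TRH as control.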
D1 agonist: Allosteric Agonists of the Human D1 Dopamine Receptor: qHTS. D(1A) dopamine receptor (Homo sapiens), P21728. HEK293 T-REx D1 cells, calcium flux, agonist mode. activation, % at 2 µM. 1% of 360,000 active. AID 504660, 2011; further: 0% is about no effect
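Tetracycline-induced HEK293 TREx D1 cells, force-coupled to calcium signalling, were dye-loaded with a no-wash calcium kit. Compound was pin-added after a 10 s baseline. Fluorescence was read kinetically at 1 cycle/s for 180 s, with calcium rises flagged as agonism.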
D1 antagonist: Antagonist of Human D 1 Dopamine Receptor: qHTS; D(1A) dopamine receptor (Homo sapiens), P21728; HEK293 TREx D1 cells, calcium flux, dopamine EC80; active compounds read low; activity change, negative = inhibition, % at 10 µM; 3.2% of 360,000 active; AID 504652, 2011; in the data active means activity change below about -30%; further: on the % scale 0 is the no-effect control and ±100 the full control effect
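Tetracycline-induced HEK293 Trex D1 cells, force-coupled to calcium, dye-loaded; compounds added and read 180 s, then EC80 dopamine added and calcium flux tracked kinetically another 180 s.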
TRHR PAM: qHTS for Small Molecule Agonists and Allosteric Enhancers of Human TRH Receptor: Primary Screen for Enhancers. enhancement, % at 2 µM. 0.66% of 360,000 active. AID 493056, 2011. TRHR cells, fluo-8 calcium fluorescence, EC20 TRH enhancement; in the data active means enhancement above about 30%; further: 0% is about no effect
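Enhancer read-out: after compound pinning and an initial kinetic agonist-mode read, an EC20 of TRH (10 nM final) was injected and fluo-8 calcium signal (Ex 480/Em 530) followed at 1 s/cycle for 100 cycles in TRHR-expressing cells.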
D1 PAM: Potentiators of Human D1 Dopamine Receptor: qHTS; D(1A) dopamine receptor (Homo sapiens), P21728; HEK293 TREx D1 cells, calcium flux, dopamine EC20 potentiation; potentiation, % at 10 µM; 0.036% of 360,000 active; AID 504651, 2011; in the data active means potentiation above about 30%; further: 0% is about no effect
* marks the source's active call; other numbers are inactive results; u = inconclusive; x = not tested or not shown. Hits are enriched below; roughly 4.4% of the tested compounds scored in any of these assays. Unless noted, no stated cut-off is given here; in the data, active means activation above about 30%; inactive means the rest.

SMILES	USP1-UAF1 inh	TRHR agonist	D1 agonist	D1 antagonist	TRHR PAM	D1 PAM
O=C1c2ccccc2-c2onc3ccc(Oc4ccccc4)c1c23	-15%	2	11	97	32*	21
O=C(Nc1cccc([N+](=O)[O-])c1)Nc1cccs1	-16%	1	24	-35*	1	-12
COc1cccc2c(=O)c3c(cnn3C)n(C)c12	-14%	0	2	2	-3	-1
COc1ccc(S(=O)(=O)NCCc2sc(-c3cccnc3)nc2C)cc1OC	-16%	0	0	16	-1	-2
OCCCNc1nc(-c2ccc(Cl)cc2)nc2ccccc12	-26%	1	0	-9	-4	-6
CCn1cc(NC(=O)Nc2ccccc2C(=O)OC)c(C(N)=O)n1	-10%	0	3	1	7	0
O=C(c1cccc(S(=O)(=O)N2CCc3ccccc32)c1)N1CCOCC1	2%	x	x	x	x	x
CC(C)Nc1cc(N2CCN(C3CCCCC3)CC2)c2noc3c2c1C(=O)c1ccccc1-3	-6%	1	0	-3	-4	0
COc1ccc(-c2cc(C)no2)cc1S(=O)(=O)NCc1cccs1	-7%	0	2	-13	2	-2
COc1cc(C(=O)OCCC(C)C)cc(OC)c1O	-18%	-1	14	6	11	1
O=C(CSc1nccc(=O)[nH]1)Nc1ccc(F)c(Cl)c1	-17%	1	0	0	-4	-2
Cc1ccc(CCNC(=O)CN(C)S(=O)(=O)c2ccc3c(c2)c(=O)n(C)c(=O)n3C)cc1	-27%	0	1	-15	40*	-7
CCCN1C2CCCC1CC(NC(=O)c1ccc(Br)cc1)C2 (centres undefined)	-14%	0	5	-48*	4	-6
CCCCOC(=O)Nc1ccc(C(=O)OCCC)cc1	u	1	2	-31*	-16	-16
COc1ccc(N2CC(NC(=O)C3CCCCC3)CC2=O)cc1 (centres undefined)	15%	0	0	x	8	-3
CCc1nc2sc3c(c2c(=O)n1CCO)CCC3	-12%	0	0	-44*	-1	0
O=C(NCCCn1ccnc1)c1cn(-c2ccccc2)nc1-c1ccccc1	2%	0	1	-83*	-1	-8
CCCCOC(=O)c1ccc(Nc2ncnc3c2cnn3-c2cccc(C)c2)cc1	0%	0	-2	-3	4	0
COc1cccc(C(=O)Cn2c(=O)n(CCC(=O)NCC3CCCO3)c(=O)c3cc(OC)c(OC)cc32)c1 (centres undefined)	-18%	0	1	1	15	-2
c1ccc(C2=NNC(c3ccco3)=Nc3ccccc32)cc1	-7%	-1	5	-32*	-1	3
O=C(N/N=C/c1cccnc1)c1cc(-c2ccccc2Cl)nc2ccccc12	-14%	1	-1	-40*	0	-1
CC(=O)c1cccc(NC(=O)c2cc(-c3cccs3)on2)c1	-18%	1	5	-1	-1	-9
Cc1ccc(NC(=O)Cn2c(=O)n(Cc3ccccc3)c(=O)c3c(C)c(C)sc32)c(C)c1	-12%	0	-1	-8	-11	1
Cc1ccccc1OCc1nc2ccccc2c(=O)n1/N=C/c1cccc([N+](=O)[O-])c1	-22%	0	3	-32*	8	-4
CCNS(=O)(=O)c1ccc(NC(=O)Cn2nc(C(F)(F)F)cc2C)cc1	-15%	1	7	-39*	-2	-2
SMILES	USP1-UAF1 inh	TRHR agonist	D1 agonist	D1 antagonist	TRHR PAM	D1 PAM
COc1ccc(OCc2cc(C(=O)N(C)CCC3CCOCC3)no2)c(Cl)c1	-2%	-1	7	-41*	-23	-8
O=[S+]([O-])(c1ccc2c(c1)OCCO2)N1CCN([S+](=O)([O-])c2c(F)cc(Br)cc2F)CC1	x	0	2	10	-2	4
Cc1ccc(-n2ncc3c(NCCO)ncnc32)cc1Cl	-17%	0	5	-39*	-9	-3
Cc1ccc(C(CCN)c2ccco2)cc1 (centres undefined)	-1%	2	7	-7	-10	-15
COC(=O)c1ccc(COc2ccc(/C=N/N3CCN(C)CC3)cc2)cc1	-18%	0	6	6	1	-2
CCOc1ccc(C(=O)Nc2cccc(-c3nc4cc(Cl)cc(Cl)c4o3)c2)cc1	-15%	0	0	6	35*	-2
COc1ccc(-c2nnc(SCc3ccccc3)n2N)cc1	-10%	0	63*	-29	4	-5
CCOc1ccc(S(=O)(=O)N(CC(=O)NCCSc2ccc(C)cc2)c2ccccc2)cc1	-21%	0	9	4	5	-1
Cc1ccc(N2C(=O)c3cccc4c(N)ccc(c34)C2=O)c2cccnc12	25µM*	158*	334*	-68*	26	8
O=C(CCN1C(=O)CSc2ccccc21)Nc1ccc(OC(F)(F)F)cc1	-23%	0	2	x	33*	-3
CN(C)C(CNC(=O)c1ccc(-c2ccccc2)cc1)c1ccccc1 (centres undefined)	-20%	1	3	-3	31*	-6
COc1ccc(/C=C/C(=O)OCC(=O)c2c(N)n(C)c(=O)n(C)c2=O)cc1	-18%	2	13	-32*	12	1
